Measured values reported in the supplement of paper PMC6555819.

What was measured:
Experiment in all cases: PBM binding z-score (relative to random genomic background probes); higher = stronger binding; sequences stand for … in GC…GCGATTGACAGCGTAGAATGAAGG
[1] = test system: FXR:RXRa (NR concentration 270 nM, RXRa partner concentration 90 nM)
Outline: (§1)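 The probes on custom Agilent 4×180K protein-binding microarrays were double-stranded, with 34-nt variable regions bearing direct-repeat seeds, single-nucleotide variants, half-site ablations and random human genomic background sequences. Incubation lasted 1 h with ligand-free nuclear receptor dimers in PBS pH 7.4, 2% milk, 0.02% Triton X-100, 1 mM DTT, 0.2 mg/mL BSA and 0.4 mg/ml salmon testes DNA. Antibodies against each partner (one per run) detected bound dimers, and fluorescence scans were regression-normalized. Binding z-scores take the random background probes as reference.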

[2] = test system: LXRa:RXRa (NR concentration 270 nM, RXRa partner concentration 90 nM)
Outline: as §1

[3] = test system: LXRa homodimer (NR concentration 270 nM)
Outline: as §1

[4] = test system: LXRb:RXRa (NR concentration 270 nM, RXRa partner concentration 90 nM)
Outline: as §1

[5] = test system: LXRb homodimer (NR concentration 270 nM)
Outline: as §1

[6] = test system: PPARa:RXRa (NR concentration 270 nM, RXRa partner concentration 90 nM)
Outline: as §1

[7] = test system: PPARg:RXRa (NR concentration 180 nM, RXRa partner concentration 90 nM)
Outline: as §1

[8] = test system: PPARg:RXRa 270nM:90nM, anti-RXR (NR concentration 270 nM, RXRa partner concentration 90 nM)
Outline: as §1

[9] = test system: PPARg:RXRa 30nM:10nM, anti-RXR (NR concentration 30 nM, RXRa partner concentration 10 nM)
Outline: as §1

[10] = test system: PPARg:RXRa 90nM:30nM, anti-RXR (NR concentration 90 nM, RXRa partner concentration 30 nM)
Outline: as §1

[11] = test system: PPARg:RXRa DBDmut IVT, anti-RXR (DBD mutation: RXRa K156A/R161A, NR concentration 270 nM, RXRa partner concentration 90 nM)
Outline: as §1

[12] = test system: PPARg:RXRa IVT, anti-PPARg (NR concentration 270 nM, RXRa partner concentration 90 nM)
Outline: as §1

[13] = test system: PPARg DBDmut:RXRa IVT, anti-PPARg (DBD mutation: PPARg1 K132A/R137A, NR concentration 270 nM, RXRa partner concentration 90 nM)
Outline: as §1

[14] = test system: PPARg DBDmut IVT, anti-PPARg (DBD mutation: PPARg1 K132A/R137A, NR concentration 270 nM)
Outline: as §1

[15] = test system: PPARg homodimer (NR concentration 180 nM)
Outline: as §1

[16] = test system: PXR:RXRa (NR concentration 270 nM, RXRa partner concentration 90 nM)
Outline: as §1

[17] = test system: PXR homodimer (NR concentration 270 nM)
Outline: as §1

[18] = test system: RARa:RXR (NR concentration 270 nM, RXRa partner concentration 90 nM)
Outline: as §1

[19] = test system: RARa homodimer (NR concentration 270 nM)
Outline: as §1

[20] = test system: RARb:RXRa (NR concentration 270 nM, RXRa partner concentration 90 nM)
Outline: as §1

Sequence	PBM binding z-score [1]	PBM binding z-score [2]	PBM binding z-score [3]	PBM binding z-score [4]	PBM binding z-score [5]	PBM binding z-score [6]	PBM binding z-score [7]	PBM binding z-score [8]	PBM binding z-score [9]	PBM binding z-score [10]	PBM binding z-score [11]	PBM binding z-score [12]	PBM binding z-score [13]	PBM binding z-score [14]	PBM binding z-score [15]	PBM binding z-score [16]	PBM binding z-score [17]	PBM binding z-score [18]	PBM binding z-score [19]	PBM binding z-score [20]
CCGACTGGGGCTGAAAGGTTACCATACCATCCGG	0.294	0.581	-0.00145	0.846	-1.11	1.76	0.998	1.93	0.223	1.31	-0.623	-0.162	-1.05	-1.01	0.352	1.1	-0.23	1.85	-0.057	1.46
AGTCAAAGTTCAGGACGAGGTAGCGTAAAGCACG	3.74	3.36	1.03	1.58	-0.21	3.13	4.27	4.86	1.87	3.74	-0.637	1.36	-0.194	-0.537	1.46	2.36	0.831	2.26	0.252	4.31
CCTTACGGGTCACTGACAGGTTATAGCCTTTGGA	5.57	4.01	0.368	3.43	-0.148	4.99	4.28	4.31	1.31	2.99	2.98	3.74	0.266	0.106	3.2	3.83	-0.0377	4.93	0.735	3.95
AGAACGAGGGCAATGAGTTGATAGGACGGGTGGC	0.234	0.0995	-0.497	-0.197	-0.468	1.05	1.48	0.681	0.137	0.397	3.48	2.09	0.826	0.0416	-0.0695	1.12	5.45	0.114	-0.321	2
ATCGAAAGGGCGAAGGTGAGTATACCCACCCGAA	0.199	0.432	-0.538	0.0351	-0.165	1.72	1.93	2.33	0.766	1.93	-0.906	0.809	0.146	-0.234	1.04	0.359	-0.166	1.03	-0.384	1.94
TTACCAAGGGGAAGGTCGTTGATCCCTCTGTAGA	0.907	0.734	-0.259	0.976	-0.862	1.38	0.79	2.13	0.461	1.52	-0.147	0.449	-0.647	-0.525	-0.13	0.711	-0.0192	0.899	-0.541	0.811
GCTGCTAGGTCAACTGATGGTCAGTTAAAGCTCG	3.99	3.11	0.245	2.35	0.46	3.74	2.8	3.25	0.658	2.06	4.66	4.13	-0.118	-0.331	1.79	1.64	-0.519	2.6	-0.0466	4.15
CATACAGGGTCAGCTAGGCTAGAGTAGGGACGGC	4.44	2.68	-0.0896	2.06	-0.0361	4.12	3.06	2.93	0.539	2.03	1.19	2.32	0.769	0.0787	1.21	1.85	-0.333	2.72	0.409	3.96
CCATACAGGTGAAAGGTAACTCAGTCTGGTACGC	0.917	0.86	0.0219	1.34	0.147	4.47	7.97	7.64	6.75	8.48	4.44	4.52	0.453	0.514	1.27	1.12	0.206	1.99	0.894	1.44
CGGCCAAGGTCAGCAGGTCAGTGAAAGCGACGTG	5.72	3.58	-0.0772	2.9	-0.899	4.86	4.33	4.32	0.918	2.85	3.06	3.74	-0.746	-1.2	2.33	3.48	0.241	4.37	0.145	5.34
ATCTCTAGGCAAAGTTCAGTGAAAGATCGATAGA	0.723	1.38	0.839	0.819	0.16	1.95	2.49	3.78	1.93	3.67	0.488	0.697	0.713	0.549	0.889	1.8	1.43	1.02	0.783	2.54
TCGAGTAGGTTAGGGGCATTCTGAATGGCGTCGA	0.16	0.0463	-0.301	0.694	-0.421	1.08	0.543	2.02	1.09	1.41	2.23	1.58	-0.74	-0.137	0.496	0.244	0.106	0.337	-0.415	0.807
AGAATGAGGTTAAGATCAGGGACACAGAATACAT	2.45	2.04	0.0815	1.81	0.324	3.55	2.54	2.39	0.988	1.85	3.45	3.13	1.64	0.953	1.01	1.54	0.664	2.14	1.57	2.23
GCTAATAGTTGAAAGGGCAACCGAATGATTCTCG	0.971	1.16	-0.065	1.09	-0.087	2.85	3.03	4.2	2.1	3.9	0.302	1.27	-0.057	-0.27	0.836	0.859	-0.00303	1.61	0.745	2.21
ATCGAAAGGTCGAAGGTGAGTATGCCCACCCGAA	4.46	3.31	0.253	2.87	0.664	4.64	4.16	5.05	2.9	3.81	0.0846	2.48	0.798	0.662	1.31	3.12	-0.415	4.46	-0.229	3.83
AGAATGAGGTTATACGTTGATCAGGGAAGAAAGT	2.25	1.89	0.234	1.66	0.0742	3.37	2.03	2.34	1.01	1.78	2.33	2.33	1.31	1.24	1.05	1.18	0.411	1.69	0.556	1.44
TATACAGCGTCAAAGGCCAGAGTACGAATGTCGA	-0.579	-0.473	-0.358	-0.616	-0.382	0.0937	1.16	1.62	0.56	1.13	-0.701	0.258	-0.154	0.515	-0.844	-0.442	-0.0905	-0.513	-0.705	0.524
ATCTCTAGGTAAGACTAAGTTCAGTGAAGAACGC	0.633	0.867	0.705	0.595	0.815	0.936	0.481	1.71	0.577	1.75	1.81	1.37	0.418	0.902	1.48	1.83	1.82	1.14	0.975	1.19
CGTGCTAGGTCAATGGTCAGCTAAAGCAGCTCGC	3.1	2.22	0.0909	1.37	-0.184	3.03	5.04	5.55	2.98	5.12	4.64	4.42	0.168	-1.05	1.65	0.869	-0.615	1.59	-0.282	3.77
CCGAGTAGGTTATGGGGCGTTCAGGCAACGGTGA	0.244	0.548	-0.0765	0.47	-0.285	1.67	2.44	3.87	1.97	3.39	2.68	2.65	-0.225	-0.53	0.696	-0.0536	-0.251	0.233	-0.0281	0.904
CCGAGTAGGTTATGGGGCATGCAGGCAACGGTGA	0.144	0.219	-0.12	0.502	-0.337	1.93	3.81	4.62	2.08	4.14	2.71	3.37	-0.039	-0.361	0.867	-0.014	-0.179	0.374	0.0539	1.03
TCTAGTTCGTCAAAGGTCACACACTCGAAATGCG	6.15	6.02	4.48	5.55	1.9	5.99	5.62	6.47	5.73	6.28	2.89	3.87	2.7	1.85	3.82	6.15	2.25	6.52	3.27	5.24
CCTACTAGGCCACGAAAGGTCATTGATTCAGTGA	4.02	5.66	5.5	4.32	0.558	4.84	5.77	5.3	2.35	4.43	6.91	6.28	0.693	0.0553	3.43	5.44	1.96	5.45	2.79	4.06
ATATGTAGATTAAGGGTCATTCAGGTTGGTTCGC	3.93	4.24	3.27	3.96	1.38	4.74	6.74	6.77	6.28	7.43	1.15	3.34	1.32	1.38	3.29	4.89	2.6	4.45	2.24	2.88
TAGCCTAGGTCATGCGCCAGTATACCACGCGAAC	4.17	3.31	0.602	2.61	0.0918	3.83	2.77	3.08	0.794	1.89	1.95	3.1	1.01	-0.0835	1.11	1.61	-0.142	2.54	-0.948	3.76
AATATTAGTTGAGACGAGGGCAACCGATAGGTTG	0.383	0.45	0.595	0.306	0.174	0.507	0.897	0.51	0.0399	0.408	0.326	0.882	0.648	0.786	1.36	1.71	1.48	1.4	2.43	1.26
